# Sampled rows, rich in hits. Any-hit rate of the full collection: about 4.2%.
# ClpP mod – qHTS Assay for Activators of ClpP; AID 651965, 2013; ATP-dependent Clp protease proteolytic subunit (Bacillus subtilis (strain 168)), P80244; Potency, µM (series often up to 57.5 µM), for inactives: at the top dose activity change, negative = active; purified B. subtilis ClpP, FRET peptide cleavage, 20 min; 340,000 tested, 1.9% active; active = well fitted falling curve with a large enough effect; inconclusive = small, poorly fitted or top-dose-only effect; inactive = no such curve, though single readings can be large or run the other way; also: potency is read from the fitted curve at half-maximal effect; the source files actives as falling curves though it sought activators and does not explain the sign; nearly all actives have a fitted effect of over 65% in size
#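 Purified B. subtilis ClpP, 10 microg/mL final in Tris/HCl pH8 with KCl, BSA, glycerol and Tween-20, cleaved an Abz/nitrotyrosine-quenched decapeptide. Fluorescence (ex 320, em 430) was read at 0 and 20 min at room temperature. Delta was normalized to 5.8 microM ADEP and DMSO/no-enzyme controls.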
# uPA surface inh – cell surface uPA generation inhibition; cell surface uPA generation assay, qHTS; AID 540303; 330,000 tested, 0.31% active; Potency, µM (series often up to 38.3 µM), inactives show at the highest dose activity change, negative = inhibition, most hits filed as inhibitors; active = well fitted inhibition curve with a large enough effect; inconclusive = small, poorly fitted or top-dose-only effect; inactive = no such curve, though single readings can be large or run the other way; tested in mouse RAW 264.7 cells; also: potency is read from the fitted curve at half-maximal effect; % is scaled to controls: 0 for no effect and ±100 for the full control effect; nearly all actives have a fitted effect of over 55% in size
# Sfp inh – Sfp phosphopantetheinyl transferase inhibition; Q9F4F7; Biochemical Sfp PPTase activity, qHTS; Potency, µM, for the others: largest response in the series, negative = inhibition, usual class: inhibitors; 310,000 tested, 3.5% active; AID 1490;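 also: the enzyme is Sfp with the accession as filed and its product quenches rhodamine fluorescence; potency is read from the fitted curve at half-maximal effect; 0% = enzyme reaction without inhibitor and -100% = no enzyme wells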
#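 With Hepes-Na pH 7.6 buffer containing 10 mM MgCl2, Sfp (15 nM) modified BHQ-2-YbbR (12.5 uM) using rhodamine-CoA (5 uM). Two reads 30 minutes apart at 525/598 nm yielded each well's rate.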
# TCR activator – T cell receptor activation. primary human leukocytes, anti-CD3, IL-2 HTRF, 48 h. Potency, µM (top dose mostly 9.22 µM), for the others: at the top dose activation of IL-2 secretion, actives largely listed as activators. 330,000 tested, under 10 active; also: % of control where 0% means no effect
#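 Primary human leukocytes incubated 48 hr with anti-CD3 beads plus compound, without co-stimulation. Secreted IL-2 measured by HTRF (europium cryptate/d2 anti-IL-2 pair, 320 nm excitation, 665 nm emission).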
# The depositor's hits bear a star; u = inconclusive; x = not tested or not shown; [ ] = remark or other dose. Unless noted, calls follow the shape of the dose curve; as a rule, active = well fitted curve in the direction sought with a large enough effect; inconclusive = small, poorly fitted or top-dose-only effect, or another doubt; inactive = no such curve, though single readings can be large; an effect the other way counts as inactive or inconclusive.
SMILES,ClpP mod,uPA surface inh,Sfp inh,TCR activator
COc1cc(OC)c(C2CC(=O)N3CN(c4ccccc4C)CSC3=C2C#N)cc1OC (stereo not drawn),x,x,4µM*,x
COC(=O)[C@]12CCCCC=C1N(Cc1cccc3ccccc13)C(=O)[C@H](CC(=O)NCC1CCCCC1)C2,0%,x,x,x
CCN(CC)c1ccc(C(=O)NCc2nc3cccnc3n2Cc2ccc(C)cc2)cc1,-12%,x,x,x
Cc1cc(N/N=C/c2cccc(Cl)c2)nc(NCc2ccccc2)n1,-6%,-6%,u,-6%[46.1 µM]
COc1ccc(-c2c(-c3ccc4c(c3)OCO4)noc2-c2ccsc2)cn1,-26%,x,x,x
Clc1ccc(-c2cn3c(n2)-c2ccccc2C3)cc1Cl,-3%,10µM*,10%,-1%[46.1 µM]
O=c1c(-c2ccco2)[n+]([O-])c2ccccc2n1OCc1c(F)cccc1F,x,0%,50µM*,-3%
CCc1ccc(NC(=O)Cn2nnc(-c3ccccc3N)n2)cc1,-1%,x,x,x
COc1ccccc1NCC(=O)c1ccc(Cl)cc1,x,2%,50µM*,-2%
CN(C)c1ccc(/C=C/c2cc3ccccc3c[n+]2C)cc1,-2%,x,x,x
CC1(C(=O)NS(=O)(=O)c2cccc(F)c2)CCN1C(=O)c1cccc(F)c1 (stereo not drawn),-1%,x,x,x
CC(C)C[C@H](N)c1nnc(S(=O)(=O)Cc2ccc(F)cc2)o1,-3%,-15%,14µM*,2%
COc1ccc(C2Nc3ccccc3-c3cc(C)nn32)c(OC)c1 (stereo not drawn),32µM*,x,x,x
CCOc1ccc2c(c1)C(C)=CC(C)(C)N2S(=O)(=O)c1ccc(NC(C)=O)cc1,1%,u,14%,x
CC(NC(=O)c1ccc(NC(=O)c2nsc3ccccc23)cc1)c1ccccc1 (stereo not drawn),23%,x,x,x
O=C(NCc1ccco1)c1c[nH]c2ccc(S(=O)(=O)N3CCOCC3)cc2c1=O,32µM*,4%,18%,2%
O=C(Cn1c2ccccc2c(=O)c2ccccc21)N/N=C/c1cc([N+](=O)[O-])ccc1N1CCCCCC1,u,2%,11µM*,-7%
COc1ccc(N2C(=O)CC(Sc3n[nH]c(-c4ccccc4)n3)C2=O)cc1 (stereo not drawn),0%,3%,35µM*,1%
COCc1cc(C)nc(OCC(=O)N/N=C/c2ccco2)c1C#N,14µM*,-4%,27%,2%[46.1 µM]
COC(=O)COc1ccc(-c2ccc(F)cc2)cc1C=O,x,-5%,-11%,3%
COc1ccc(COC(=O)c2ccc(S(=O)(=O)N3CCCCC3)cc2)cc1OC,-2%,0%,x,5%
COCc1cc(C)n(CC(=O)Nc2ccccc2C(=O)OC)c(=O)c1C#N,18µM*,1%,20%,x
CCn1c2ccccc2c2cc(CN3CCN(Cc4cc(OC)c(O)c(OC)c4)CC3)ccc21,-7%,x,x,x
C=C1C=C(C(F)F)n2ncc(C(=O)NCc3ccc(F)cc3)c2N1,-3%,x,x,x
CC1(C(=O)NC2CCCCC2)Cc2ccccc2C(=O)N1Cc1ccccc1Cl (stereo not drawn),32µM*,x,x,x
SMILES,ClpP mod,uPA surface inh,Sfp inh,TCR activator
CCn1c(=O)c(C(=O)CN(C)Cc2ccc(F)cc2)c(N)n(Cc2ccccc2)c1=O,x,-1%,15%,-18%
CCOc1ccc(CNC(=O)C2CCN(C(=O)c3sccc3-n3cccc3)CC2)cc1,1%,x,x,x
Cc1ccc(S(=O)(=O)N2CN(Cc3ccco3)c3nc4ccccc4nc32)cc1,-30%,-5%,-29%,2%
CC[n+]1c(/C=C/C=C/N(C(C)=O)c2ccccc2)sc2cc(OC)ccc21,-1%,-9%,45µM*,0%[46.1 µM]
Cc1cc(C(=O)CSc2nc(N)cc(=O)[nH]2)c(C)n1-c1ccc(OC(F)F)cc1,32µM*,-3%,6%,x
COc1cc(C2Nc3ccccc3C(=O)N2c2ccccc2)c(Br)cc1OCC(=O)O (stereo not drawn),32µM*,1%,6%,1%[46.1 µM]
CCOC(=O)C1=C(C)NC(=O)NC1c1c(C)nn(-c2ccccc2)c1Cl (stereo not drawn),9%,3%,20µM*,8%
N#C/C(=N\Nc1ccc(S(=O)(=O)N2CCOCC2)cc1)C(N)=S,x,0%,45µM*,4%
O=[N+]([O-])c1ccc(/C=N/n2c(-c3ccccc3)n[nH]c2=S)cc1,-13%,-3%,u,x
C/C=C(/C)C(=O)OC1c2c(ccc3ccc(=O)oc23)OC(C)(C)C1OC(C)=O (stereo not drawn),16µM*,1%,6%,12%[46.1 µM]
Cc1ccc(-c2nc(NCc3ccco3)c3ccccc3n2)cc1,-10%,-5%,0%,-2%[46.1 µM]
O=C1C2Sc3[nH]c(=O)sc3C(c3ccccc3)C2C(=O)N1c1ccccc1 (stereo not drawn),0%,-3%,79µM*,-16%
CNC(=O)CSc1nc2cc(S(=O)(=O)Nc3ccc(OC)cc3)ccc2o1,-1%,4%,x,1%
O=C(O)CCc1ccc(S(=O)(=O)Nc2ccccc2C(=O)NCCc2ccccc2)cc1,x,3%,15%,-4%
Cc1ccccc1OCC(=O)Nc1ccc(-c2nc3ncccc3o2)cc1,4%,x,x,x
CN1CCN(CC(=O)Nc2ccc(S(=O)(=O)N(C)C)cc2)CC1,-2%,1%,56µM*,-4%
CCOc1cc(CNCCO)cc(Br)c1OCc1ccccc1Cl,1%,2%,-9%,-2%
CCCc1cnc2c(c1SCC(=O)Nc1ccc([N+](=O)[O-])cc1)c(=O)n(C)c(=O)n2C,-8%,x,x,x
O=C(OC1C[C@@H]2CC3C[C@H](C1)N2CC3=O)c1c[nH]c2ccccc12 (stereo partly drawn),x,x,11%,x
Cc1cccc(C(=O)n2c(=S)nc3cc(C)ccn32)c1,x,-16%,8.9µM*,0%
FC(F)(F)c1ccccc1/C=N/n1c(COc2ccccc2)n[nH]c1=S,x,-9%,50µM*,4%
CC1(C)C(=O)C2C[C@]3(O)C4=CC(=O)OC(c5ccoc5)[C@]4(C)CCC3[C@](C)(C2=O)C1CC(=O)O (stereo partly drawn),x,x,14%,x
COc1ccc2c(c1)c1ncn(CCN3CCCC3)c(=O)c1n2C,32µM*,x,4%,-5%
CC(C)c1ccc(-c2nnc3n(CCc4ccccc4)c(=O)c4ccccc4n23)cc1,-4%,x,x,x
CCOc1cccc(C(=O)NNC(=O)C2C3C=CC(C3)C2C(=O)O)c1 (stereo not drawn),-1%,3%,35µM*,-116%
SMILES,ClpP mod,uPA surface inh,Sfp inh,TCR activator
Cc1ccc(NC(=O)CCc2nnc3ccc(N4CCC5(CC4)OCCO5)nn23)cc1F,-3%,1%,-5%,4%
O=c1oc2ccccc2nc1/C=C(O)/C=C/c1ccc(F)cc1,1%,-8%,79µM*,-3%[46.1 µM]
Cc1cc(C(=O)N/N=C/c2cccc(OC(=O)c3cccc(Br)c3)c2)n[nH]1,0%,-11%,14%,-2%
CCOC(=O)c1sc2nc(CC(=O)OC)nc(NCCN(CC)CC)c2c1C,-30%,-4%,4%,-3%
CC(C)(C)c1nnc(NC(=O)NS(=O)(=O)c2ccccc2)s1,20µM*,-1%,1%,-4%
c1ccc(C(c2nnnn2C2CCCCC2)N2CCc3ccccc3C2)nc1 (stereo not drawn),2.5µM*,-5%,79µM*,2%
Cc1ccc(S(=O)(=O)Oc2ccc(C3C4=C(CCCC4=O)N(CCC(=O)O)C4=C3C(=O)CCC4)cc2Cl)cc1,25µM*,2%,18%,-2%[46.1 µM]
CCCCNc1c(-c2ccc(SC(C)CC)cc2)nc2ccccn12 (stereo not drawn),4%,2µM*,x,-3%
